Active and inactive are the calls of the source. How the source made its calls: active means hit-call score of the fitted dose curve at least 0.9, where 1 is the maximum; inactive means score below 0.9.
test system: not listed separately; assay: CCTE_Padilla_ZF_Score.General: CCTE's 144 Hour Post-fertilization zebrafish Assay Score for General Malformation, Padilla Lab (AID 2284411)
Method in brief: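 Wild-type zebrafish embryos were plated singly at 6-8 hpf in 10% Hanks' and exposed in sealed wells at 26C until rinsed on 5 dpf. At 6 dpf two blinded assessors scored mortality, hatching and malformations by stereomicroscopy; gain-of-signal versus DMSO.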

| Compound | outcome |
| --- | --- |
| O=C(O)c1cn(C2CC2)c2cc(N3CCNCC3)c(F)cc2c1=O | inactive |
| CCCCC(CC)COCCC#N (stereo unspecified) | inactive |
| O=[N+]([O-])c1cc(C(F)(F)F)ccc1Cl | inactive |
| CCCCCCCCC=O | inactive |
| O=C1CCCCCCCCCCCCCCO1 | inactive |
| CCCCCCCCCC=O | inactive |
| CCn1c2ccccc2c2cc(N)ccc21 | inactive |
| CC(C)c1ccc(C(C)C)cc1 | inactive |

test system: TTR (gene 7276); assay: CCTE_GLTED_hTTR_0.125uM: CCTE's human Transthyretin (hTTR) Inhibition Assay, with 0.125uM TTR, Great Lakes Toxicology and Ecology Division (GLTED) Lab (AID 2284431);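 further: hits lower the fluorescence signal relative to DMSO baseline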
Method in brief: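 Cell-free displacement of ANSA probe from 0.125uM TTR after 2 h incubation with chemical. Fluorescence read at 380 nm excitation/475 nm emission; loss of signal relative to DMSO indicates T4-site displacement.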

| Compound | AC50 |
| --- | --- |
| CC(C)=CCCC(C)=CCCC(C)=CCO | 19.9 µM (active) |
| CCCCCCCCCCCCCOS(=O)(=O)O | 1.6 µM (active) |
| CSc1nc(NC2CC2)nc(NC(C)(C)C)n1 | 10.8 µM (active) |
| O=C(Oc1ccccc1)c1ccc(O)cc1 | 0.326 µM (active) |
| CCCCCCCCCCCCCC(=O)O | 1.93 µM (active) |
| O=Nc1ccc(Nc2ccccc2)cc1 | 7.46 µM (active) |
| CCCCCCCCCC=O | 9.95 µM (active) |
| O=c1cc(-c2ccccc2)oc2cc(O)cc(O)c12 | 0.06 µM (active) |

From PubChem BioAssay (EPA / NIEHS)
